What follows are compounds tested against Tyrosine-protein kinase Lyn (Homo sapiens) (UniProt P07948). Conditions: at 0.1 µM.
Tyrosine-protein kinase Lyn (Homo sapiens), sequence (P07948 2-512 limits assumed): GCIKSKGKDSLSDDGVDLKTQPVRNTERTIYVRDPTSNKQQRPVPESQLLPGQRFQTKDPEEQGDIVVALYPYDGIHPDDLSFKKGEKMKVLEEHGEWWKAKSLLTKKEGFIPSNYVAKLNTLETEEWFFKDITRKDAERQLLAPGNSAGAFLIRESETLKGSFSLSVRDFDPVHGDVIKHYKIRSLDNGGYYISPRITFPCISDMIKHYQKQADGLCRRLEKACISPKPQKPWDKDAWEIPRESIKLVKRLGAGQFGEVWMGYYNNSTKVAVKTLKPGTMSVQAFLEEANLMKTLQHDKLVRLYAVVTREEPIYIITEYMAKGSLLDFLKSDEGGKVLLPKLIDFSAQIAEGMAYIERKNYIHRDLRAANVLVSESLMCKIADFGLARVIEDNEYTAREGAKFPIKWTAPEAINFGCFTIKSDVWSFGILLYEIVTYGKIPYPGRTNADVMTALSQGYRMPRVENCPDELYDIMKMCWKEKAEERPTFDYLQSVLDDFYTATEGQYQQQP
`COc1cccc(-n2ncc3c(N/N=C/c4ccc(C)cc4)ncnc32)c1` showed an inhibition of 9.2%.
`COc1cc2ncnc(Nc3ccc4c(cnn4Cc4ccccc4)c3)c2cc1OC` gave an inhibition of 10.4%.
In the case of `Cc1ccc(NC(=O)CC2CC2)cc1-c1ccc(C(=O)NCC2CC2)cc1`, the inhibition is reported as 6.32%.
`COc1ccc2ncnc(Nc3ccc(OCc4ccccc4)cc3)c2c1` showed an inhibition of 2.3%.
In the case of `Nc1nccc(-c2c(-c3ccc(F)cc3)ncn2CCCN2CCOCC2)n1`, the inhibition is reported as 5.23%.
With `CN(C)C(=O)O[C@@H]1CN[C@@H](C#Cc2cc3ncnc(Nc4ccc(OCc5cccc(F)c5)c(Cl)c4)c3s2)C1` the inhibition was 0.77%.
`Cc1cc(O)cc(C)c1/C=C/c1cncc(C(=O)N(C)C)c1` was tested, and the inhibition was 4.08%.
In the case of `Cc1cc(-c2ccccn2)cc(C)c1/C=C/c1cncc(-c2nn[nH]n2)c1`, the inhibition is reported as 3.33%.
For `CN(C)C(=O)O[C@H]1CN[C@H](C#Cc2cc3ncnc(Nc4ccc(OCc5cccc(F)c5)c(Cl)c4)c3s2)C1`, the inhibition was 3.87%.
Compound `Oc1cccc(-c2nc(-c3ccccc3)[nH]c2-c2ccncc2)c1` has an inhibition of 9.9%.
In the case of `c1ccc(Cc2nc3ccc(Nc4ncnc5ccccc45)cc3[nH]2)cc1`, the inhibition is reported as 5.18%.
`CCn1c(-c2nonc2N)nc2ccc(F)cc21` was tested, and the inhibition was 7.21%.
Compound `Cc1ccc2c(-c3ccnc(Nc4ccc5c(c4)OCCO5)n3)c(-c3ccc(C(F)(F)F)cc3)nn2n1` has an inhibition of 2.2%.
`N#Cc1c(NC(=O)c2ccccc2F)sc2c1CCCC2` showed an inhibition of -0.87%.
`CCOc1nccc2c1nc(-c1nonc1N)n2CC` gave an inhibition of 3.8%.
With `Nc1ccc(C#Cc2cncnc2Nc2ccc(OCc3cccc(F)c3)c(Cl)c2)cc1` the inhibition was 3.52%.
In the case of `Cc1nc(-c2ccccc2)n2nc(NCCCN3CCOCC3)ncc12`, the inhibition is reported as 2.4%.
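Also: mean inhibition of the LYN A splice variant of the kinase.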
